Data reported in PubChem BioAssay (EPA / NIEHS).
Inconclusive results are not listed. Calls of active or inactive are those of the source. How the source made its calls, unless noted: active means hit-call score of the fitted dose curve at least 0.9, where 1 is the maximum; inactive means score below 0.9.

Key:
[1] = molecular target: Myc proto-oncogene protein (Homo sapiens) (UniProt P01106); test: ATG_Myc_CIS: Attagene CIS-FACTORIAL HepG2 Assay for human Myelocytomatosis (Myc) Proto-Oncogene Transcription Factor (AID 2282990); conditions: HepG2, Attagene cis-reporter transcription factor activity; actives raise or lower the signal
Outline: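 Transiently transfected HepG2 cells bearing cis-promoter reporter units for endogenous transcription factors; 24 h exposure. Reporter mRNA measured by RT-PCR, 6-FAM primer extension, HpaI cut and capillary electrophoresis; bidirectional fit relative to DMSO.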

[2] = ATG_NF_kB_CIS: Attagene CIS-FACTORIAL HepG2 Assay for human Nuclear Factor Kappa B (NF-kB) (AID 2282991); conditions: HepG2 Attagene cis-factorial NF-kB reporter mRNA; actives raise or lower the signal
Outline: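 HepG2, transient multi-reporter transfection, cis promoter elements (endogenous TFs). 24 h exposure. Total RNA → RT → PCR → 6-FAM label → HpaI → CE. Gain/loss vs DMSO.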

[3] = ATG_NRF2_ARE_CIS: Attagene CIS-FACTORIAL HepG2 Assay for human Nuclear Factor Erythroid 2 Related Factor 2 (NFR2) response to Antioxidant Response Elements (ARE) (AID 2282992); conditions: HepG2 Attagene ARE/NRF2 reporter, transcription factor activity; actives raise or lower the signal;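 on AC50: reporter mRNA level measured by RT-PCR and capillary electrophoresis fluorescence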
Outline: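 Readout: reporter mRNA quantified by RT-PCR plus FAM-labelled primer extension, HpaI digestion and capillary electrophoresis, 24 h after dosing transfected HepG2 cells. Gain or loss of signal is fitted bidirectionally against DMSO baseline.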

[4] = ATG_Oct_MLP_CIS: Attagene CIS-FACTORIAL HepG2 Assay for human Octamer-Binding Transcription Factor (Oct) (AID 2282993); conditions: HepG2 Attagene cis-factorial Oct reporter, mRNA; actives raise or lower the signal
Outline: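 Using HepG2 cells bearing transfected cis-reporter constructs, mRNA induction was read after 24 h by fluorescent RT-PCR and capillary electrophoresis, with DMSO defining baseline for gain- or loss-of-signal fits.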

[5] = molecular target: Cellular tumor antigen p53 (Homo sapiens) (UniProt P04637); test: ATG_p53_CIS: Attagene CIS-FACTORIAL HepG2 Assay for human p53 Transcription Factor (AID 2282994); conditions: HepG2 p53 cis-element reporter, Attagene mRNA; actives raise or lower the signal
Outline: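 Read-out: reporter mRNA by RT-PCR plus capillary electrophoresis with fluorescence detection. Human HepG2 liver cells carried transfected multi-reporter cis-element constructs, dosed 24 h. Gain or loss of signal fitted bidirectionally against DMSO control.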

[6] = BSK_3C_TissueFactor: BioMAP Diversity Plus: 3C Assay for Tissue Factor Biomarker Activity (AID 2282997); conditions: BioMAP 3C HUVEC, tissue factor biomarker readout; actives raise or lower the signal
Outline: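 After a 24 h chemical exposure of primary human umbilical vein endothelial cells, Tissue Factor levels were quantified by ELISA.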

[7] = BSK_3C_uPAR: BioMAP Diversity Plus: 3C Assay for Urokinase-type plasminogen activator receptor (uPAR) Biomarker Activity (AID 2282998); conditions: BioMAP 3C HUVEC, uPAR biomarker ELISA; actives raise or lower the signal
Outline: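 In this endothelial cell-based assay, human umbilical vein primary cells were treated with chemicals and harvested at 24 h. uPAR was quantified using ELISA, with gains or losses fitted relative to DMSO controls.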

[8] = BSK_3C_VCAM1: BioMAP Diversity Plus: 3C Assay for Vascular cell adhesion molecule 1 (VCAM1) Biomarker Activity (AID 2282999); conditions: BioMAP 3C HUVEC, VCAM1 ELISA, cytokine-stimulated; actives raise or lower the signal
Outline: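 HUVEC primary cells, 24 h compound exposure; VCAM-1 by ELISA; gain/loss of signal fitted bidirectionally vs DMSO baseline.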

[9] = BSK_4H_Eotaxin3: BioMAP Diversity Plus: 4H Assay for Eotaxin 3 Biomarker Activity (AID 2283000); conditions: primary human endothelial cells (HUVEC); actives raise or lower the signal
Outline: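 Chemicals were added to human umbilical vein endothelium cultures, and Eotaxin-3 was quantified by ELISA at 24 h. Values were derived by bidirectional fitting with DMSO serving as negative control and activity baseline.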

[10] = molecular target: human Peroxisome Proliferator-activated Receptor delta (PPARd), PPARD (gene 5467) (UniProt Q03181); test: ATG_PPARd_TRANS: Attagene TRANS-FACTORIAL HepG2 Assay for human Peroxisome Proliferator-activated Receptor delta (PPARd) (AID 2283002; active means hit-call score of the fitted dose curve at least 0.9, where 1 is the maximum)
Outline: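 HepG2 cells transiently transfected with GAL4-UAS multiplexed reporter units driven by exogenous chimeric NR-GAL4 proteins; 24 h compound exposure. Reporter mRNA measured by RT-PCR, 6-FAM primer extension, HpaI digestion and capillary electrophoresis; gain of signal fitted relative to DMSO.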

[11] = read-out: Intercellular Adhesion Molecule 1 (ICAM1), ICAM1 (gene 3383); test: BSK_3C_ICAM1: BioMAP Diversity Plus: 3C Assay for Intercellular Adhesion Molecule 1 (ICAM1) Biomarker Activity (AID 2283003); conditions: primary human endothelial cells (HUVEC); actives raise or lower the signal
Outline: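 Using DMSO as baseline, bidirectional curve fitting was applied to ICAM-1 ELISA signals from HUVEC in the 3C system, measured 24 h after compound addition.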

[12] = BSK_3C_Proliferation: Cell Proliferation Assessment in the BioMAP Diversity Plus: 3C Assay (AID 2283006); conditions: primary human endothelial cells (HUVEC);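 on AC50: potency may reflect either rise or fall in cell number versus DMSO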
Outline: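 Measured here: sulforhodamine B (0.1%) staining of TCA-fixed sub-confluent umbilical vein endothelial cultures 48 h post-dosing, absorbance 560 nm. DMSO served as negative control and baseline; both signal gain and loss were modelled.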

[13] = molecular target: human RAR-related Orphan Receptor beta (RORb), RORB (gene 6096) (UniProt Q92753); test: ATG_RORb_TRANS: Attagene TRANS-FACTORIAL HepG2 Assay for human RAR-related Orphan Receptor beta (RORb) (AID 2283010; active means hit-call score of the fitted dose curve at least 0.9, where 1 is the maximum)
Outline: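 Multiplexed transcription-factor reporter assay: HepG2 cells transiently carrying NR-Gal4/GAL4-UAS constructs, 24 h treatment, mRNA quantified by RT-PCR plus capillary electrophoresis fluorescence; activity scored as induction over DMSO.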

[14] = molecular target: human RAR-related Orphan Receptor gamma (RORg), RORC (gene 6097) (UniProt P51449); test: ATG_RORg_TRANS: Attagene TRANS-FACTORIAL HepG2 Assay for human RAR-related Orphan Receptor gamma (RORg) (AID 2283011; active means hit-call score of the fitted dose curve at least 0.9, where 1 is the maximum)
Outline: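 First, HepG2 liver cells were transfected with GAL4-UAS-driven reporter constructs and the RORg-Gal4 fusion. Next, they were treated with chemical for 24 h. Finally, reporter mRNA was quantified by RT-PCR and capillary electrophoresis, with upward activity fitted against DMSO.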

[15] = molecular target: human Peroxisome Proliferator-activated Receptor alpha (PPARa), PPARA (gene 5465) (UniProt Q07869); test: ATG_PPARa_TRANS: Attagene TRANS-FACTORIAL HepG2 Assay for human Peroxisome Proliferator-activated Receptor alpha (PPARa) (AID 2283001; active means hit-call score of the fitted dose curve at least 0.9, where 1 is the maximum;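 on AC50: potency for gain of reporter signal over DMSO so agonist or activator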)
Outline: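 Transient HepG2 transfection, GAL4-UAS reporters, NR-Gal4 chimeras; 24 h compound exposure. Readout: reporter transcripts by RT-PCR, 6-FAM primer extension, HpaI digest, capillary electrophoresis. Positive direction vs DMSO baseline.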

[16] = molecular target: human Retinoic Acid Receptor gamma (RARg), RARG (gene 5916) (UniProt P13631); test: ATG_RARg_TRANS: Attagene TRANS-FACTORIAL HepG2 Assay for human Retinoic Acid Receptor gamma (RARg) (AID 2283009; active means hit-call score of the fitted dose curve at least 0.9, where 1 is the maximum)
Outline: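 Gain-of-signal relative to DMSO is reported from fluorescent capillary electrophoresis of RT-PCR reporter products. These came from HepG2 cells expressing transfected RARg-GAL4 chimeras with UAS reporters, harvested 24 h after dosing.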

[17] = molecular target: Peroxisome proliferator-activated receptor gamma (Homo sapiens) (UniProt P37231); test: ATG_PPARg_TRANS: Attagene TRANS-FACTORIAL HepG2 Assay for human Peroxisome Proliferator-activated Receptor-gamma (PPARg) (AID 2283007; active means hit-call score of the fitted dose curve at least 0.9, where 1 is the maximum)
Outline: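 Multiplexed reporter transcription units in HepG2, 24 h dosing, reporter transcripts quantified by fluorescent RT-PCR and capillary electrophoresis. Increase over DMSO scored.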

[18] = molecular target: Nuclear receptor subfamily 1 group I member 2 (Homo sapiens) (UniProt O75469); test: ATG_PXR_TRANS: Attagene TRANS-FACTORIAL HepG2 Assay for human Pregnane X Receptor (PXR) (AID 2283008; active means hit-call score of the fitted dose curve at least 0.9, where 1 is the maximum)
Outline: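 Trans-factorial format: exogenous NR-Gal4 fusion activity, not endogenous factor, in transfected human HepG2 liver cells. After 24 h dosing, RNA isolated, reverse-transcribed, amplified and resolved by capillary electrophoresis; induction scored versus DMSO.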

[19] = molecular target: human Retinoic Acid Receptor beta (RARb), RARB (gene 5915) (UniProt P10826); test: ATG_RARb_TRANS: Attagene TRANS-FACTORIAL HepG2 Assay for human Retinoic Acid Receptor beta (AID 2283004; active means hit-call score of the fitted dose curve at least 0.9, where 1 is the maximum)
Outline: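 Transient transfection of HepG2 with multiple reporter units → chemical dosing, 24 h → total RNA isolation → RT with oligo(dT) → reporter-specific PCR, 6-FAM primer extension, HpaI digest → capillary electrophoresis. Positive direction vs DMSO control.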

[20] = molecular target: Retinoic acid receptor alpha (Homo sapiens) (UniProt P10276); test: ATG_RARa_TRANS: Attagene TRANS-FACTORIAL HepG2 Assay for human Retinoic Acid Receptor alpha (RARa) (AID 2283005; active means hit-call score of the fitted dose curve at least 0.9, where 1 is the maximum)
Outline: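 HepG2 transiently transfected with multiplex GAL4-UAS reporter units including a human RARa–GAL4 chimera; 24 h compound exposure. Reporter mRNA quantified by RT-PCR, 6-FAM labeling and capillary electrophoresis; gain of signal versus DMSO.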

Measured: AC50

Nuclear receptor subfamily 1 group I member 2 (Homo sapiens), sequence (O75469 whole entry, looked up, the tested form may be a part): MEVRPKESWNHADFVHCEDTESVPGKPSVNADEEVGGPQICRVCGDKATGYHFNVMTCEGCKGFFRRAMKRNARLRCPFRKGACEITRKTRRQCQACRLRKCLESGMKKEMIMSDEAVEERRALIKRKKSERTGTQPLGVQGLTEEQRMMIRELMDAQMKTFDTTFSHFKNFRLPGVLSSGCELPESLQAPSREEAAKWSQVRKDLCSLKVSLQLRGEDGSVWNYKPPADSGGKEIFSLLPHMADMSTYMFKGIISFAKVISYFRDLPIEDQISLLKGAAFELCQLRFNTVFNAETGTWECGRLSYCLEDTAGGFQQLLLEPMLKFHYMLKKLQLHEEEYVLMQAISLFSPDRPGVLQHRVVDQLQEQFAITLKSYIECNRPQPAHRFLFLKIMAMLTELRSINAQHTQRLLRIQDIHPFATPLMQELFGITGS
human Peroxisome Proliferator-activated Receptor delta (PPARd), PPARD (gene 5467), sequence (Q03181 whole entry, looked up, the tested form may be a part): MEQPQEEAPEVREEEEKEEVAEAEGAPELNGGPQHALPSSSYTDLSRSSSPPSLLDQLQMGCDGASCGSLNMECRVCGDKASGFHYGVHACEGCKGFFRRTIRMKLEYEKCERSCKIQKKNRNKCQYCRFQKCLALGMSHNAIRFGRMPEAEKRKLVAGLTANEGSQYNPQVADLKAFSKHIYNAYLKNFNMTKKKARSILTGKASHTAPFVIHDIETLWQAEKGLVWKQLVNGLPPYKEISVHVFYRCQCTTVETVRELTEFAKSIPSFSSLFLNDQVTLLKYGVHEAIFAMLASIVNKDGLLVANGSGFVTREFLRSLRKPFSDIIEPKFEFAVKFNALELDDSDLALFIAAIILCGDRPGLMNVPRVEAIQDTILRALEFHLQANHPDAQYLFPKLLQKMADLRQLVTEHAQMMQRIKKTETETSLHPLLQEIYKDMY
human Retinoic Acid Receptor gamma (RARg), RARG (gene 5916), sequence (P13631 whole entry, looked up, the tested form may be a part): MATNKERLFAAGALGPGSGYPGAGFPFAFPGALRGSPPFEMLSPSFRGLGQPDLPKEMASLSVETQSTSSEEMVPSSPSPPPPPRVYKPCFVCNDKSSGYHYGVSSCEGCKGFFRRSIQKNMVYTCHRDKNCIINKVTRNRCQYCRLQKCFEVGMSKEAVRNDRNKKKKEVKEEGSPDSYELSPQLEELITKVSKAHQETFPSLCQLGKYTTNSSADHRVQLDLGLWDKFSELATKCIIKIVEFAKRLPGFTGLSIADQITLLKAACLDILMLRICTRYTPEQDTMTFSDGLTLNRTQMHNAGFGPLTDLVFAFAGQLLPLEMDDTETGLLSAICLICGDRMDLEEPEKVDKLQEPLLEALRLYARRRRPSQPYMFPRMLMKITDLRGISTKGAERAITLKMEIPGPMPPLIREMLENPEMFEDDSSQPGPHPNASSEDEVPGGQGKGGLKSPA
Peroxisome proliferator-activated receptor gamma (Homo sapiens), sequence (P37231 whole entry, looked up): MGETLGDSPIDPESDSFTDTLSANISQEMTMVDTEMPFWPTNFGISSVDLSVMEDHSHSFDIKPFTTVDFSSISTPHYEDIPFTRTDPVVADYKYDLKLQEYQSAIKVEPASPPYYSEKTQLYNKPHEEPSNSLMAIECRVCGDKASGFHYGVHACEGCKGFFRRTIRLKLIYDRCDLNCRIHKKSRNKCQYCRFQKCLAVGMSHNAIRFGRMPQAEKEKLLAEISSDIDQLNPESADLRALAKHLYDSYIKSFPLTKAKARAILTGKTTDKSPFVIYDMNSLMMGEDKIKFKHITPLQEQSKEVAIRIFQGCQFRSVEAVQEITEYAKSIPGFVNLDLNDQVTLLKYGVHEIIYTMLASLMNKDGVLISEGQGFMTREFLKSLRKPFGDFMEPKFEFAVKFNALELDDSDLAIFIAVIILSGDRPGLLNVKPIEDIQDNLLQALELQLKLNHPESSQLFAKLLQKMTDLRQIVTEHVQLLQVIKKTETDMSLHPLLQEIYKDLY
human RAR-related Orphan Receptor beta (RORb), RORB (gene 6096), sequence (Q92753 whole entry, looked up, the tested form may be a part): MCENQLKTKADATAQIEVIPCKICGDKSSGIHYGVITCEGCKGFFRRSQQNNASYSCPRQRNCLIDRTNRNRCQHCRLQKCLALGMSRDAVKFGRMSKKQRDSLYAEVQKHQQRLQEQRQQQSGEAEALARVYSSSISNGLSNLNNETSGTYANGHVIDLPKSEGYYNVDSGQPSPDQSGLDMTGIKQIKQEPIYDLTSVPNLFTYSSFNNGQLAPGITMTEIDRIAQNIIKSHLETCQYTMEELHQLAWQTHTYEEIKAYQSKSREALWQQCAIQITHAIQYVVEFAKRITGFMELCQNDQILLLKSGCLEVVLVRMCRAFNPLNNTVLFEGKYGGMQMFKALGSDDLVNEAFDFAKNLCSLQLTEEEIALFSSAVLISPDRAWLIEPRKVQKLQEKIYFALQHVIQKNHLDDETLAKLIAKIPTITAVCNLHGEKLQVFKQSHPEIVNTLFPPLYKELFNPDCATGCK
Myc proto-oncogene protein (Homo sapiens), sequence (P01106 whole entry, looked up): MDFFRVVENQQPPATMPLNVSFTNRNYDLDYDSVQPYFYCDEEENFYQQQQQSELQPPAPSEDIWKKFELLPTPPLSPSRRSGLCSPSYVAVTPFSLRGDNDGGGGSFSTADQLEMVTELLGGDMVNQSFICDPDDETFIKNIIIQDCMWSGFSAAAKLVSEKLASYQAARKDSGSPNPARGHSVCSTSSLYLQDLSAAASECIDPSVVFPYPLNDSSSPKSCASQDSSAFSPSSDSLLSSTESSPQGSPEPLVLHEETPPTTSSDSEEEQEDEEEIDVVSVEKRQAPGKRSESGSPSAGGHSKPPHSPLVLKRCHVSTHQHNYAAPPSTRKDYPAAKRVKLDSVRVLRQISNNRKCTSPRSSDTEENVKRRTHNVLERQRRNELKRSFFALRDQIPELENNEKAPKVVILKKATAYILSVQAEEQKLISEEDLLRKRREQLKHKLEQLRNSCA
human RAR-related Orphan Receptor gamma (RORg), RORC (gene 6097), sequence (P51449 whole entry, looked up, the tested form may be a part): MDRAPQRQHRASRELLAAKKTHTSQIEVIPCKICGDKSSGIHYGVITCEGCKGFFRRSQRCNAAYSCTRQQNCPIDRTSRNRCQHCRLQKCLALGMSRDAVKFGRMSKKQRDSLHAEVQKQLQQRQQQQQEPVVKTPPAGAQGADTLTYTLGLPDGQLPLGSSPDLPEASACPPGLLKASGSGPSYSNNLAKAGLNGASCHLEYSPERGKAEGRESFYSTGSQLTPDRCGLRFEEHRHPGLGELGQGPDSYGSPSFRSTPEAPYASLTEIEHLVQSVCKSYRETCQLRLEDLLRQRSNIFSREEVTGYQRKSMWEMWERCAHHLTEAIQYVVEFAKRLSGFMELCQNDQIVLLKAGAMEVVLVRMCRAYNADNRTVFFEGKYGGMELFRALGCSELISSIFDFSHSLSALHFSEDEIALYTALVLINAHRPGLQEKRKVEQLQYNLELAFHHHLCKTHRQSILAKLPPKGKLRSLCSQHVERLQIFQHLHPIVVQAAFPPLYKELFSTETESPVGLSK
Cellular tumor antigen p53 (Homo sapiens), sequence (P04637 whole entry, looked up): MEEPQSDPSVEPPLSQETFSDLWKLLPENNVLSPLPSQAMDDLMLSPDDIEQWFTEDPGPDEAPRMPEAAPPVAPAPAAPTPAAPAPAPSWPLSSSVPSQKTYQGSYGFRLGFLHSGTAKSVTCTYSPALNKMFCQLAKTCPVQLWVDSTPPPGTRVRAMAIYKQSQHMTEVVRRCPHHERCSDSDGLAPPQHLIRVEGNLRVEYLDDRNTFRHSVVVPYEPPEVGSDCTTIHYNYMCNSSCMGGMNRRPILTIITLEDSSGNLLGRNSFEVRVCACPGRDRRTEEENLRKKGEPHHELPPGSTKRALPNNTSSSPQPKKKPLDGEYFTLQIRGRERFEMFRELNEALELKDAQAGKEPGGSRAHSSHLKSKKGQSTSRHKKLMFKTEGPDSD
human Peroxisome Proliferator-activated Receptor alpha (PPARa), PPARA (gene 5465), sequence (Q07869 whole entry, looked up, the tested form may be a part): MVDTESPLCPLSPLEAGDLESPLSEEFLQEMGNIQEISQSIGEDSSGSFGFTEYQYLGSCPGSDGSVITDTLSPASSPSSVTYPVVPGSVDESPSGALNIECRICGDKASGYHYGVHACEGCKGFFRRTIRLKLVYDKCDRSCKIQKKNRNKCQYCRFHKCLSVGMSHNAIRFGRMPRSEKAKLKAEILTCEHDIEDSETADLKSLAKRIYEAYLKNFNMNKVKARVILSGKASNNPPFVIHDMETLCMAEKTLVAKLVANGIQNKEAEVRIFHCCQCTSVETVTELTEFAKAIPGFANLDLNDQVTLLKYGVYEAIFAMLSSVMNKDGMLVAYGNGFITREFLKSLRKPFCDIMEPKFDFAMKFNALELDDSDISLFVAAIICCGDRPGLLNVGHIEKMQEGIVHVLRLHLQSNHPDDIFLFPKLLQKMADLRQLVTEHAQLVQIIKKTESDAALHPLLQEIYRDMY
Retinoic acid receptor alpha (Homo sapiens), sequence (P10276 whole entry, looked up, the tested form may be a part): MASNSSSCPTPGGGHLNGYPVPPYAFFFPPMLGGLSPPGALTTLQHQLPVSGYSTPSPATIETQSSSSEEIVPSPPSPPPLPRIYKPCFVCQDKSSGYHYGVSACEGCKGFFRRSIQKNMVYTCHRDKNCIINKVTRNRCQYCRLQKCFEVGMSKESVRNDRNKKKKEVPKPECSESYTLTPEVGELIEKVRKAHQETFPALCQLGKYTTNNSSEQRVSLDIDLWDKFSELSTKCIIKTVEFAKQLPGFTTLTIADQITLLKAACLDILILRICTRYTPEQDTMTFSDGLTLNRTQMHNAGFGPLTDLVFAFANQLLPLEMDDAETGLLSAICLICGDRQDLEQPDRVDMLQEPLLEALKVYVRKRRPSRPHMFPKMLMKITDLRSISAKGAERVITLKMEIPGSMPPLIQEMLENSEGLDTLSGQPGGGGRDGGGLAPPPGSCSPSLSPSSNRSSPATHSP

Cc1cc(=O)[nH]c(=S)[nH]1
not listed: [15] | [16] | [17] | [18] | [19] | [20]
inactive: all other assays above

CCCCCC(=O)O
not listed: [13] | [14] | [17] | [18] | [19] | [20]
inactive: all other assays above

CCCCOC(=O)CCCCCCCCC(=O)OCCCC
active: [5] 156 µM | [15] 37 µM
not listed: [6] | [10] | [14] | [19] | [20]
inactive: all other assays above

CCCCC(CC)COC(=O)CC(C(=O)OCC(CC)CCCC)S(=O)(=O)O (stereo unspecified)
active: [3] 11.1 µM | [6] 31.8 µM | [7] 31.1 µM | [8] 38.9 µM | [9] 36.5 µM | [11] 31.5 µM | [12] 30.6 µM | [17] 7.56 µM | [18] 0.678 µM
inactive: all other assays above

CCOC(=O)C(C)(C)Oc1ccc(Cl)cc1
active: [15] 37.2 µM
not listed: [10] | [13] | [16] | [18] | [19] | [20]
inactive: all other assays above

OC[C@@H](O)[C@@H](O)[C@H](O)[C@H](O)CO
not listed: [6] | [10] | [13] | [14] | [17] | [19]
inactive: all other assays above

NCC1(Cc2noc(=O)[nH]2)CCCCC1
not listed: [10] | [15] | [16] | [17] | [20]
inactive: all other assays above
